Measured values: the supplement of paper PMC8728848
The sample as a whole holds a higher share of the strongest signals than the screen did.

Assays:
Experiment in all cases: glycan array binding signal (z-score within array); higher = stronger binding
Settings in all cases: glycan notation: IUPAC condensed, linker removed
[1] = biological target: GlcNAc(b1-4)GlcNAc(b1-4)GlcNAc
Procedure, shortened: (§1)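 The binding signal is a Z-score computed within each array. Data were drawn from 3228 arrays in the Consortium for Functional Glycomics database, restricted to those with a known protein sequence. Scores were averaged over arrays of the same protein sequence at different concentrations or buffers, and over linkers, and negative values can be taken as non-binding.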

[2] = biological target: Neu5Ac(a2-3)Gal(b1-3)GlcNAc(b1-2)Man(a1-3)[Neu5Ac(a2-3)Gal(b1-3)GlcNAc(b1-2)Man(a1-6)]Man(b1-4)GlcNAc(b1-4)GlcNAc
Procedure, shortened: as §1

[3] = biological target: Neu5Ac(a2-3)Gal(b1-3)GlcNAc(b1-3)Gal(b1-3)GlcNAc
Procedure, shortened: as §1

[4] = biological target: Neu5Ac(a2-3)Gal(b1-3)GlcNAc(b1-3)GalNAc
Procedure, shortened: as §1

[5] = biological target: Neu5Ac(a2-3)Gal(b1-4)GlcNAc(b1-3)Gal
Procedure, shortened: as §1

[6] = biological target: Neu5Ac(a2-3)Gal(b1-4)GlcNAc(b1-3)Gal(b1-4)GlcNAc(b1-6)[Gal(b1-3)]GalNAc
Procedure, shortened: as §1

[7] = biological target: Neu5Ac(a2-3)Gal(b1-4)GlcNAc6S
Procedure, shortened: as §1

Neu5Ac(a2-6)Gal = biological target: Neu5Ac(a2-6)Gal
Procedure, shortened: as §1

[8] = biological target: Neu5Ac(a2-6)Gal(b1-4)GlcNAc(b1-2)Man(a1-3)[GlcNAc(b1-4)][Neu5Ac(a2-6)Gal(b1-4)GlcNAc(b1-2)Man(a1-6)]Man(b1-4)GlcNAc(b1-4)GlcNAc
Procedure, shortened: as §1

[9] = biological target: Neu5Ac(a2-6)Gal(b1-4)GlcNAc(b1-3)Gal(b1-4)[Fuc(a1-3)]GlcNAc(b1-3)Gal(b1-4)[Fuc(a1-3)]GlcNAc
Procedure, shortened: as §1

[10] = biological target: Neu5Ac(a2-6)GalNAc(b1-4)GlcNAc6S
Procedure, shortened: as §1

[11] = biological target: Neu5Ac(a2-8)Neu5Ac(a2-8)Neu5Ac(a2-3)Gal(b1-4)Glc
Procedure, shortened: as §1

[12] = biological target: Neu5Gc(a2-3)Gal(b1-3)[Fuc(a1-4)]GlcNAc
Procedure, shortened: as §1

[13] = biological target: Fuc(a1-2)Gal(b1-3)GalNAc(a1-3)[Fuc(a1-2)]Gal(b1-4)GlcNAc
Procedure, shortened: as §1

[14] = biological target: Fuc(a1-2)Gal(b1-3)GlcNAc(b1-3)Gal(b1-4)Glc
Procedure, shortened: as §1

[15] = biological target: Fuc(a1-2)Gal(b1-3)GlcNAc(b1-3)[Fuc(a1-3)[Gal(b1-4)]GlcNAc(b1-6)]Gal(b1-4)Glc
Procedure, shortened: as §1

[16] = biological target: Fuc(a1-2)Gal(b1-4)[Fuc(a1-3)]GlcNAc(b1-3)Gal(b1-4)[Fuc(a1-3)]GlcNAc(b1-3)Gal(b1-4)[Fuc(a1-3)]GlcNAc
Procedure, shortened: as §1

[17] = biological target: Fuc(a1-2)[Gal(a1-3)]Gal(b1-4)GlcNAc(b1-2)Man(a1-3)[Fuc(a1-2)[Gal(a1-3)]Gal(b1-4)GlcNAc(b1-2)Man(a1-6)]Man(b1-4)GlcNAc(b1-4)GlcNAc
Procedure, shortened: as §1

[18] = biological target: Fuc(a1-2)[Gal(a1-3)]Gal(b1-4)[Fuc(a1-3)]GlcNAc
Procedure, shortened: as §1

[19] = biological target: Fuc(a1-2)[GalNAc(a1-3)]Gal(b1-4)[Fuc(a1-3)]GlcNAc
Procedure, shortened: as §1

[20] = biological target: Fuc(a1-3)[Gal(b1-4)]GlcNAc(b1-4)Gal(b1-4)[Fuc(a1-3)]GlcNAc
Procedure, shortened: as §1

[21] = biological target: Fuc(a1-3)[Gal(b1-4)]GlcNAc(b1-6)[Gal(b1-3)GlcNAc(b1-3)]Gal(b1-4)Glc
Procedure, shortened: as §1

[22] = biological target: Fuc(a1-3)[GalNAc(b1-4)]GlcNAc
Procedure, shortened: as §1

Fuc(a1-4)GlcNAc = biological target: Fuc(a1-4)GlcNAc
Procedure, shortened: as §1

Gal(b1-4)Glc6S = biological target: Gal(b1-4)Glc6S
Procedure, shortened: as §1

[23] = biological target: Gal(b1-4)GlcNAc(b1-2)Man(a1-3)[Gal(b1-4)GlcNAc(b1-2)Man(a1-6)]Man(b1-4)GlcNAc(b1-4)GlcNAc
Procedure, shortened: as §1

[24] = biological target: Gal(b1-4)GlcNAc(b1-2)Man(a1-6)Man(b1-4)GlcNAc(b1-4)GlcNAc
Procedure, shortened: as §1

[25] = biological target: Gal(b1-4)GlcNAc(b1-3)[Gal(b1-4)GlcNAc(b1-6)]GalNAc
Procedure, shortened: as §1

[26] = biological target: Gal(b1-4)GlcNAc(b1-6)GalNAc
Procedure, shortened: as §1

[27] = biological target: Gal3S(b1-3)[Fuc(a1-4)]GlcNAc
Procedure, shortened: as §1

[28] = biological target: GalNAc(b1-3)Gal(a1-4)Gal(b1-4)GlcNAc
Procedure, shortened: as §1

Glc(b1-4)Glc = biological target: Glc(b1-4)Glc
Procedure, shortened: as §1

[29] = biological target: GlcNAc(b1-3)Gal(b1-4)GlcNAc
Procedure, shortened: as §1

[30] = biological target: GlcNAc(b1-3)[GlcNAc(b1-6)]GalNAc
Procedure, shortened: as §1

[31] = biological target: GlcNAc(b1-4)Gal(b1-4)GlcNAc
Procedure, shortened: as §1

[32] = biological target: GlcNAc(b1-4)[GlcNAc(b1-6)]GalNAc
Procedure, shortened: as §1

Kdn(a2-6)Gal(b1-4)GlcNAc = biological target: Kdn(a2-6)Gal(b1-4)GlcNAc
Procedure, shortened: as §1

[33] = biological target: Man(a1-2)Man(a1-2)Man(a1-3)Man
Procedure, shortened: as §1

[34] = biological target: Man(a1-2)Man(a1-2)Man(a1-6)[Man(a1-3)]Man
Procedure, shortened: as §1

Man(a1-2)Man(a1-3)Man = biological target: Man(a1-2)Man(a1-3)Man
Procedure, shortened: as §1

[35] = biological target: Man(a1-2)Man(a1-3)[Man(a1-2)Man(a1-6)]Man
Procedure, shortened: as §1

[36] = biological target: Man(a1-2)Man(a1-3)[Man(a1-2)Man(a1-6)]Man(a1-6)[Man(a1-2)Man(a1-2)Man(a1-3)]Man
Procedure, shortened: as §1

[37] = biological target: Man(a1-2)Man(a1-6)[Man(a1-3)]Man(a1-6)[Man(a1-2)Man(a1-2)Man(a1-3)]Man
Procedure, shortened: as §1

[38] = biological target: Man(a1-2)Man(a1-6)[Man(a1-3)]Man(a1-6)[Man(a1-2)Man(a1-2)Man(a1-3)]Man(b1-4)GlcNAc(b1-4)GlcNAc
Procedure, shortened: as §1

Man(a1-6)Man = biological target: Man(a1-6)Man
Procedure, shortened: as §1

Man(b1-4)GlcNAc = biological target: Man(b1-4)GlcNAc
Procedure, shortened: as §1

Neu5Ac(a2-3)Gal = biological target: Neu5Ac(a2-3)Gal
Procedure, shortened: as §1

[39] = biological target: Neu5Ac(a2-3)Gal(b1-3)GalNAc(b1-4)[Neu5Ac(a2-3)]Gal(b1-4)Glc
Procedure, shortened: as §1

[40] = biological target: Neu5Ac(a2-3)Gal(b1-3)GlcNAc(b1-3)Gal(b1-4)GlcNAc
Procedure, shortened: as §1

[41] = biological target: Neu5Ac(a2-3)Gal(b1-4)GlcNAc(b1-3)Gal(b1-4)[Fuc(a1-3)]GlcNAc
Procedure, shortened: as §1

[42] = biological target: Neu5Ac(a2-3)Gal(b1-4)[Fuc(a1-3)]GlcNAc(b1-3)Gal(b1-4)[Fuc(a1-3)]GlcNAc(b1-3)Gal(b1-4)[Fuc(a1-3)]GlcNAc
Procedure, shortened: as §1

[43] = biological target: Neu5Ac(a2-6)Gal(b1-4)GlcNAc(b1-3)GalNAc
Procedure, shortened: as §1

Neu5Ac(a2-6)GalNAc = biological target: Neu5Ac(a2-6)GalNAc
Procedure, shortened: as §1

[44] = biological target: Neu5Ac(a2-8)Neu5Ac(a2-3)Gal(b1-4)Glc
Procedure, shortened: as §1

B1: MFG-E8 (Mus musculus), P21956 (protein)
chain: MQVSRVLAALCGMLLCASGLFAASGDFCDSSLCLNGGTCLTGQDNDIYCLCPEGFTGLVCNETERGPCSPNPCYNDAKCLVTLDTQRGDIFTEYICQCPVGYSGIHCETETNYYNLDGEYMFTTAVPNTAVPTPAPTPDLSNNLASRCSTQLGMEGGAIADSQISASSVYMGFMGLQRWGPELARLYRTGIVNAWTASNYDSKPWIQVNLLRKMRVSGVMTQGASRAGRAEYLKTFKVAYSLDGRKFEFIQDESGGDKEFLGNLDNNSLKVNMFNPTLEAQYIKLYPVSCHRGCTLRFELLGCELHGCSEPLGLKNNTIPDSQMSASSSYKTWNLRAFGWYPHLGRLDNQGKINAWTAQSNSAKEWLQVDLGTQRQVTGIITQGARDFGHIQYVASYKVAHSDDGVQWTVYEEQGSSKVFQGNLDNNSHKKNIFEKPFMARYVRVLPVSWHNRITLRLELLGC
[1]
  glycan array binding signal (z-score): -0.582
[2]
  glycan array binding signal (z-score): -0.096
[3]
  glycan array binding signal (z-score): -1.04
[4]
  glycan array binding signal (z-score): 0.592
[5]
  glycan array binding signal (z-score): 0.469
[6]
  glycan array binding signal (z-score): -0.309
[7]
  glycan array binding signal (z-score): -0.285
Neu5Ac(a2-6)Gal
  glycan array binding signal (z-score): 0.316
[8]
  glycan array binding signal (z-score): 0.277
[9]
  glycan array binding signal (z-score): -0.437
[10]
  glycan array binding signal (z-score): 3.05
[11]
  glycan array binding signal (z-score): -0.889
[12]
  glycan array binding signal (z-score): 2.55

B2: CTLY 1 (Homo sapiens), Q6ZS10 (protein)
chain: AITCPEGWLPFEGKCYYFSPSTKSWDEARMFCQENYSHLVIINSFAEHNFVAKAHGSPRVYWLGLNDRAQEGDWRWLDGSPVTLSFWEPEEPNNIHDEDCATMNKGGTWNDLSCYKTTYWICERKGLNDIFEAQKIEWHE
[13]
  glycan array binding signal (z-score): -0.207
[14]
  glycan array binding signal (z-score): -0.241
[15]
  glycan array binding signal (z-score): -0.239
[16]
  glycan array binding signal (z-score): 4.81
[17]
  glycan array binding signal (z-score): -0.174
[18]
  glycan array binding signal (z-score): -0.207
[19]
  glycan array binding signal (z-score): 5.5
[20]
  glycan array binding signal (z-score): 0.526
[21]
  glycan array binding signal (z-score): -0.219
[22]
  glycan array binding signal (z-score): -0.188
Fuc(a1-4)GlcNAc
  glycan array binding signal (z-score): -0.24
Gal(b1-4)Glc6S
  glycan array binding signal (z-score): -0.248
[23]
  glycan array binding signal (z-score): -0.242
[24]
  glycan array binding signal (z-score): -0.226
[25]
  glycan array binding signal (z-score): -0.246
[26]
  glycan array binding signal (z-score): -0.23
[27]
  glycan array binding signal (z-score): 1.29
[28]
  glycan array binding signal (z-score): -0.243
Glc(b1-4)Glc
  glycan array binding signal (z-score): -0.243
[29]
  glycan array binding signal (z-score): -0.237
[30]
  glycan array binding signal (z-score): -0.066
[31]
  glycan array binding signal (z-score): -0.212
[32]
  glycan array binding signal (z-score): 0.086
Kdn(a2-6)Gal(b1-4)GlcNAc
  glycan array binding signal (z-score): -0.232
[33]
  glycan array binding signal (z-score): 6.07
[34]
  glycan array binding signal (z-score): 10.1
Man(a1-2)Man(a1-3)Man
  glycan array binding signal (z-score): 1.1
[35]
  glycan array binding signal (z-score): 4.5
[36]
  glycan array binding signal (z-score): 8.68
[37]
  glycan array binding signal (z-score): 4.81
[38]
  glycan array binding signal (z-score): 0.475
Man(a1-6)Man
  glycan array binding signal (z-score): -0.228
Man(b1-4)GlcNAc
  glycan array binding signal (z-score): -0.239
Neu5Ac(a2-3)Gal
  glycan array binding signal (z-score): -0.238
[39]
  glycan array binding signal (z-score): -0.231
[40]
  glycan array binding signal (z-score): -0.235
[4]
  glycan array binding signal (z-score): -0.237
[41]
  glycan array binding signal (z-score): -0.238
[42]
  glycan array binding signal (z-score): 1.04
Neu5Ac(a2-6)Gal
  glycan array binding signal (z-score): -0.253
[43]
  glycan array binding signal (z-score): -0.235
Neu5Ac(a2-6)GalNAc
  glycan array binding signal (z-score): -0.248
[44]
  glycan array binding signal (z-score): -0.252
